From PubChem BioAssay come the findings set out here.

A short description of assay [1]: antimalarial activity against Dd2 strain (AID 2302;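 active = growth inhibition above 50% at the single 2 µM test dose, taken to imply half-maximal potency below 2 µM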;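 also: 0% = DMSO untreated growth and 100% = chloroquine plus artemisinin killed control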). The conditions noted are these: P. falciparum Dd2 in RBCs, LDH growth readout, 72 h; at 2 µM; stronger effect = higher value.
Assay [2] in a line: HepG2 cytotoxicity, primary screen, cytotoxicity control for P. falciparum antimalarial project, cell-based, ATP luminescence (AID 2303;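 active = inhibition above 50%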;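 also: 0% = DMSO wells and 100% = digitonin-killed cells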). Conditions: HepG2 viability, 24-48 h, at 10 µM, stronger effect = higher value.
Assay [3] has as its target L-lactate dehydrogenase (Plasmodium falciparum (isolate CDC / Honduras)) (UniProt Q27743). The experiment in a line: PfLDH activity inhibition – cell lysate, 3D7 strain, counter-screen for P. falciparum growth inhibition project (AID 2304).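 Also: 0% = vehicle and 100% = reference inhibitor.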 The conditions noted are these: P. falciparum 3D7 crude extract, LDH APAD/NBT absorbance; at 2 µM; stronger effect = higher value. On the technique in general: The purpose of a counterscreen is to sort out artefacts and off-target activity.

Assay [4] in a line: inhibition of 3D7 malaria parasite growth – strain 3D7 (AID 2306).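 Also: 0% = DMSO wells and 100% = chloroquine plus artemisinin control wells.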 The conditions noted are these: P. falciparum 3D7 erythrocytic growth, LDH absorbance, 72 h; at 2 µM; stronger effect = higher value.
Assay [5] has as its target Calcium-dependent protein kinase 1 (Plasmodium falciparum (isolate 3D7)) (UniProt P62344). Description: PfCDPK1 kinase inhibitors, biochemical, TCAMS library (AID 1159585; cut-off not given, nearly all actives have IC50 up to about 0.98 µM;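 also: inhibitors leave more ATP so luminescence rises with inhibition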). Conditions: recombinant PfCDPK1, Kinase-Glo ATP depletion luminescence. In general terms: Kinase-Glo measures the ATP left after a reaction by luminescence.
Assay [6] has as its target Plasmodium falciparum protein kinase 6 (PK6, PF3D7_1337100) (UniProt Q8IDW1). Description: PfPK6 kinase inhibitors, biochemical, TCAMS library (AID 1159586). Conditions: recombinant PfPK6, Kinase-Glo ATP depletion luminescence.
Assay [7] has as its target Protein kinase 7 (PK7), Plasmodium falciparum 3D7 (PF3D7_0213400) (UniProt Q7YTF7). The experiment in a line: inhibition of Plasmodium PK7 catalytic activity – biochemical, TCAMS antimalarial set, Kinase-Glo luminescence (AID 1159587). Conditions: recombinant PfPK7, Kinase-Glo ATP depletion luminescence.
Assay [8] has as its target Calcium-dependent protein kinase 4 (Plasmodium falciparum (isolate 3D7)) (UniProt Q8IBS5). Description: PfCDPK4 kinase inhibitors, biochemical, TCAMS library (AID 1159588; cut-off not given, nearly all actives have IC50 up to about 0.91 µM). The conditions noted are these: recombinant PfCDPK4, Kinase-Glo ATP depletion luminescence.
Assay [9] deals with Aerobactin synthetase IucA (Klebsiella pneumoniae). The experiment in a line: IucA aerobactin synthetase inhibitors, biochemical, Tocris library, absorbance (AID 1345561).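 Also: 100% = enzyme without compound and 0% = no enzyme.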 The conditions noted are these: purified IucA enzyme assay, absorbance (OD) read-out; stronger effect = lower value;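 tested at 8 µM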.
The nature of assay [10]: growth inhibition of DIPG glioma cells, dose response, cell-based, SU-DIPG-XVII, MIPE5.0, CellTiter-Glo, qHTS (AID 1347060; cut-off not given, nearly all actives have AC50 up to about 26 µM;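 also: cells exposed to compound for 48 hours before viability readout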). Conditions: SU-DIPG-XVII viability, CellTiter-Glo ATP luminescence. A general note: ATP-based viability assays read luminescence as a measure of living cells.
Assay [11] can be described thus: growth inhibition of DIPG glioma cells, dose response, cell-based, SU-DIPG-XIII, MIPE4.0, CellTiter-Glo, qHTS (AID 1347061; cut-off not given, nearly all actives have AC50 up to about 37 µM;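 also: cells exposed to compound for 48 hours before readout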). Conditions: SU-DIPG-XIII viability, CellTiter-Glo ATP luminescence.
The nature of assay [12]: growth inhibition of DIPG glioma cells, dose response, cell-based, JHH-DIPG-1, MIPE4.0, CellTiter-Glo, qHTS (AID 1347062; cut-off not given, nearly all actives have AC50 up to about 27 µM;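 also: cells exposed to compound for two days before readout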). The conditions noted are these: JHH-DIPG-1 viability, CellTiter-Glo ATP luminescence.
Assay [13] in a line: growth inhibition of DIPG glioma cells, dose response, cell-based, SU-DIPG-IV, MIPE4.0, CellTiter-Glo, qHTS (AID 1347063; cut-off not given, nearly all actives have AC50 up to about 30 µM;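 also: compound exposure lasted 48 hours before the viability readout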). Conditions: SU-DIPG-IV viability, CellTiter-Glo ATP luminescence.
Assay [14] is described as follows: growth inhibition of DIPG glioma cells, dose response, cell-based, SU-DIPG-XIII, MIPE5.0, CellTiter-Glo, qHTS (AID 1347064; cut-off not given, nearly all actives have AC50 up to about 23 µM;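 also: cells exposed to compound for 48 hours before the viability read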). The conditions noted are these: SU-DIPG-XIII viability, CellTiter-Glo ATP luminescence.
The nature of assay [15]: viability loss in pontine glioma line – cell-based, SU-DIPG-XXV, MIPE5.0, CellTiter-Glo, qHTS, dose response (AID 1347065; cut-off not given, nearly all actives have AC50 up to about 26 µM;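 also: cells exposed to compound for 48 hours before ATP readout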). The conditions noted are these: CellTiter-Glo ATP luminescence.
Assay [16] can be described thus: SU-DIPG-VI glioma cell viability, MIPE4.0 library, CellTiter-Glo luminescence, qHTS (AID 1347066; cut-off not given, nearly all actives have AC50 up to about 30 µM;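 also: cells exposed to compound for 48 hours before readout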). Conditions: CellTiter-Glo ATP luminescence.
The nature of assay [17]: JHH-DIPG-1 glioma cell viability, MIPE5.0 library, CellTiter-Glo luminescence, qHTS (AID 1347067; cut-off not given, nearly all actives have AC50 up to about 26 µM;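 also: cells exposed to compound for 48 hours before readout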). The conditions noted are these: JHH-DIPG-1 glioma viability, CellTiter-Glo ATP luminescence.
Assay [18] can be described thus: SU-DIPG-XXV glioma cell viability, MIPE5.0 library, qHTS (AID 1347068; cut-off not given, nearly all actives have IC50 up to about 30 µM;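 also: cells exposed to compound for 48 hours before viability readout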).
The nature of assay [19]: sensitizers of A549 cells to miR-34 induction, primary screen, imaging, A549 dox-inducible miR-34, nuclei and caspase counts (AID 1347080;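 active = compounds whose cell count with miR-34 switched on is under 0.7 times the count with it off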). Conditions: A549 miR-34 inducible, Hoechst nuclei count, 48 h.
Assay [20] is described as follows: survival rescue of mitochondrial mutant cells in low glucose, primary screen, MELAS cybrids, Rieske KO mouse fibroblasts, CellTiter-Glo (AID 1508586;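 active = mean z-score across replicates of 1.96 or higher in either the MELAS or the Rieske mutant cell line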;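 also: z relative to plate mean and SD of compound and empty wells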).
A short description of assay [21]: viability rescue of complex I mutant cybrids, primary screen, cell-based, galactose medium, ATP luminescence (AID 1645843;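 active = z-score of at least 1.8 in each of two replicates, scored against plate mean and spread of sample wells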;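 also: positive z means more ATP and so rescue of galactose-driven cybrid death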). Conditions: complex I mutant cybrid cells, 72 h, stronger effect = higher value.
Where [22] appears, read: stronger effect = lower value, cell number ratio, induced over uninduced.
[23] abbreviates: measured here: relative caspase fold change +Dox/-Dox.
[24] abbreviates: measured here: total cells with miR-34 induction, stronger effect = lower value.
The mark [25] stands for this setting: measured here: total cells without miR-34 induction.
[26] abbreviates: MELAS cybrid survival, CellTiter-Glo 48 h, stronger effect = higher value.
The mark [27] stands for this setting: Rieske KO mouse fibroblast survival, CellTiter-Glo 72 h.

Values joined by “and” are separate entries in the source; they are usually repeats but may differ in a detail not shown here. Equal entries are not always repeated. Records with an inconclusive call do not appear. For some of these results: Entries with a potency or affinity are not part of this list. Active and inactive are the calls of the source. Unless noted, no rule for the calls is given here.

Chain of Plasmodium falciparum protein kinase 6 (PK6, PF3D7_1337100) (Q8IDW1 1-305): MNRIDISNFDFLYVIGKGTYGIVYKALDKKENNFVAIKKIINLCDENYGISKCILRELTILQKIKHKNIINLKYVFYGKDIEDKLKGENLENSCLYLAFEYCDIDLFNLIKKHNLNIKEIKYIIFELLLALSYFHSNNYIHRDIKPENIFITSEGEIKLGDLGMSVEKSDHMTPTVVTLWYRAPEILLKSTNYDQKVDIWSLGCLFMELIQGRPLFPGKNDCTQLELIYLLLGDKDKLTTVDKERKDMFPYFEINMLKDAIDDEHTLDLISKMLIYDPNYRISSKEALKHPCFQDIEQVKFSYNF
Chain of Protein kinase 7 (PK7), Plasmodium falciparum 3D7 (PF3D7_0213400) (Q7YTF7 1-343): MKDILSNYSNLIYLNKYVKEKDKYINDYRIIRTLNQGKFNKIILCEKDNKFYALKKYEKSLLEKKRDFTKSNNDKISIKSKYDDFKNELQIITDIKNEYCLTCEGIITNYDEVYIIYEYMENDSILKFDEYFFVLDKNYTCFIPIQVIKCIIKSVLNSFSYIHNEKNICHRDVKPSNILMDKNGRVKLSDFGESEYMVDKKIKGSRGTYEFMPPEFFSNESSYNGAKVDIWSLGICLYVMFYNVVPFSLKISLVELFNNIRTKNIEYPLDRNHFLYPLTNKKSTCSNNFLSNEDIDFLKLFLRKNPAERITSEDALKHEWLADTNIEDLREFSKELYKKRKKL
Chain of L-lactate dehydrogenase (Plasmodium falciparum (isolate CDC / Honduras)) (Q27743 whole entry, looked up): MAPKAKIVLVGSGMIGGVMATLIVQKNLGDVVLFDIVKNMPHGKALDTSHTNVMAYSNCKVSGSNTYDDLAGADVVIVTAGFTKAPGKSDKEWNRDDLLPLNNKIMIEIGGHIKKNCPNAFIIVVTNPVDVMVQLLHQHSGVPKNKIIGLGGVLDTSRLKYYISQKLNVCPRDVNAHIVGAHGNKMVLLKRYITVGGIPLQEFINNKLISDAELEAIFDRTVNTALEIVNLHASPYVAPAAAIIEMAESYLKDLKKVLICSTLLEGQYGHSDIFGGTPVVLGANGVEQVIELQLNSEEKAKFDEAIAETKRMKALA
Chain of Calcium-dependent protein kinase 4 (Plasmodium falciparum (isolate 3D7)) (Q8IBS5 whole entry, looked up): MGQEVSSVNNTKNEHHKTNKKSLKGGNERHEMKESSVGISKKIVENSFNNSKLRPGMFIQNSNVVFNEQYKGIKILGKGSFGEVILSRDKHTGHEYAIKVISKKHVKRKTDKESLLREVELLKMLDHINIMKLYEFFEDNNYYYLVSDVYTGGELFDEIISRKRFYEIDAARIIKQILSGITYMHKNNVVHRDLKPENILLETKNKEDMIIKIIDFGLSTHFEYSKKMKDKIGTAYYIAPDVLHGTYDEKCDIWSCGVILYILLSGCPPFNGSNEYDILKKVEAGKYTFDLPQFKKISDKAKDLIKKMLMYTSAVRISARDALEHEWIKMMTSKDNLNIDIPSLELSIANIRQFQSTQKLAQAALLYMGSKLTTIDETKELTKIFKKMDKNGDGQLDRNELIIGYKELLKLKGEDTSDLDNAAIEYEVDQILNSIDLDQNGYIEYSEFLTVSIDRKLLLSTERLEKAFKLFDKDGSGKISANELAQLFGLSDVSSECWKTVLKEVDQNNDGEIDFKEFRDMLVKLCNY
Chain of Calcium-dependent protein kinase 1 (Plasmodium falciparum (isolate 3D7)) (P62344 whole entry, looked up): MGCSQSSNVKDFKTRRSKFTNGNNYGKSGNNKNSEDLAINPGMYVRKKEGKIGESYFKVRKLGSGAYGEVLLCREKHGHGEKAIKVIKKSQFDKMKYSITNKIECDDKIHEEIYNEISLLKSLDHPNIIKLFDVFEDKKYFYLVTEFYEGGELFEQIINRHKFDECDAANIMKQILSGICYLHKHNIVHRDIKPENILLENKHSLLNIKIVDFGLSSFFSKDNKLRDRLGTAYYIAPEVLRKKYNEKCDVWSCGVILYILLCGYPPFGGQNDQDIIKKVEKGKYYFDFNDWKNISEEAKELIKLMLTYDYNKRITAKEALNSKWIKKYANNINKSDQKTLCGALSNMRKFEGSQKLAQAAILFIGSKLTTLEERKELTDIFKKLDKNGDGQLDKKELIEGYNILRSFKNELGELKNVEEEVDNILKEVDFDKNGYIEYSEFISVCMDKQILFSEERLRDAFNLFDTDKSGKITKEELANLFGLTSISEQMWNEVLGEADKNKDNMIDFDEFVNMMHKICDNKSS

In general, inhibition refers to the change of the read-out against control, counted positive when it falls. In the case of `Oc1ccc(CCNc2nc(NCCCOc3ccccc3-c3ccc(F)cc3)nc(N3CCNCC3)n2)cc1`, the growth inhibition in assay [1] was 8% (inactive); in [4], 85% (active). Further, the inhibition was 30% (inactive) in [2] and -1% (inactive) in assay [3]. Further, the result in assay [5], in [6], in assay [7] and in assay [8] was inactive.

With `O=C(/C=C/c1ccc(Cl)c(Cl)c1)NCCCCCN1CCC(NC(=O)Nc2ccccc2Cl)CC1`, the growth inhibition in assay [1] was 23% (inactive); in [4] it was 102% (active). Further, the inhibition was 56% (active) in assay [2] and 3% (inactive) in assay [3]. The outcome in assay [5], in assay [6], in assay [7] and in assay [8] was inactive.

The term remaining activity denotes the signal under treatment as a percentage of the control signal. Broadly, the AC50 is the concentration at which the activity in the assay is half-maximal. In general, IC50 refers to the concentration at which inhibition is half-maximal. Regarding `CCc1ccc(OCc2ccccc2C(=O)Nc2ccc3nc(C)cc(N)c3c2)cc1`, the growth inhibition in assay [1] is 74% (active); in assay [4], 99% (active). The inhibition in assay [2] was 98% (active); in assay [3] it was 0% (inactive). Further, the outcome in [5], in [6], in assay [7] and in assay [8] was inactive. For the same compound, the remaining activity in assay [9] is 108% (inactive). Further, the AC50 in assay [10] is 9.34 µM (active); in assay [11], 11.8 µM (active); in assay [12] it was 3.32 µM (active); in assay [13] it was 3.32 µM (active); in assay [14], 7.42 µM (active); in assay [15] it was 8.33 µM (active). The values for the AC50 in assay [16] and in assay [17] were 8.33 µM (active) and 5.25 µM (active), respectively. Besides, in assay [18], the half-maximal inhibitory concentration (IC50) was 9.34 µM (active). In addition, the fold change was 0.988 (inactive) and 0.896 (inactive) in [19] (setting [22]); 1.57 and 0.955 in assay [19] (setting [23]). Further, the cell count is 1370 and 181 in [19] (setting [24]); 1390 and 202 in assay [19] (setting [25]). Besides, the z-score in [20] (setting [26]) was -0.512 (inactive); in assay [20] (setting [27]) it was 0.826; in assay [21], -0.7 (inactive).

`CC(CCCCC(=O)Nc1ccc(C(F)(F)F)cc1)NCC(O)c1cccc(Cl)c1` (centres undefined): the results for the growth inhibition in assay [1] and in [4] were 92% (active) and 99% (active), respectively. In addition, the inhibition was 51% (active) in [2] and -8% (inactive) in [3]. Further, the result in assay [5], in [6], in assay [7] and in assay [8] was inactive.

For the compound `N#CC(CC(=O)c1ccc(Cl)cc1)c1cccc(F)c1` (centres undefined), the figures for the growth inhibition in assay [1] and in [4] were 4% (inactive) and 97% (active), respectively. Further, the inhibition in assay [2] is 5% (inactive); in [3], 4% (inactive). In addition, the outcome in [5], in [6], in [7] and in [8] was inactive.

Consider `COc1cc2c(Nc3ccc(NC(=O)c4ccccc4)cc3)ncnc2cc1OCCCN1CCOCC1`, for which the growth inhibition in [1] was 93% (active); in [4], 99% (active). For the same compound, the results for the inhibition in assay [2] and in assay [3] were 14% (inactive) and 5% (inactive), respectively. For the same compound, the outcome in assay [5], in [6], in assay [7] and in assay [8] was inactive. Moreover, the remaining activity in assay [9] was 94.5% (inactive). Moreover, the AC50 in assay [10] was 4.68 µM (active); in assay [12] it was 20.9 µM (active); in assay [13], 18.7 µM (active); in assay [15], 1.32 µM (active); in [17], 20.9 µM (active). For the same compound, the IC50 in assay [18] was 8.33 µM (active). The fold change in assay [19] (setting [22]) was 1.01 (inactive) and 1.03 (inactive); in assay [19] (setting [23]), 1 and 1.45. Besides, the cell count in assay [19] (setting [24]) was 1920 and 4040; in assay [19] (setting [25]), 1900 and 3920. Besides, the values for the z-score in assay [20] (setting [26]), in [20] (setting [27]) and in assay [21] were -0.661 (inactive), 0.628 and -0.64 (inactive), respectively.
